From PubChem BioAssay (Tox21)
Inconclusive results are not listed. The source made the active and inactive calls. Unless noted, calls follow the shape of the dose curve; as a rule, active = well fitted curve in the direction sought with a large enough effect in the repeat runs; inconclusive = weak or mixed curves; inactive = no such curve, though single readings can be large; an effect the other way counts as inactive or inconclusive.

Tests used:
[1] = qHTS assay to identify small molecule agonists of the peroxisome proliferator-activated receptor delta (PPARd) signaling pathway - cell viability counter screen (AID 743211); also: nearly all actives have a fitted effect of over 55% in size
Method in brief: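 PPARd-bla HEK293H cells (3000/well) were pre-incubated 5 h at 37 C, then exposed to compound for 17 h at 37 C. After 2 h with LiveBLAzer substrate, CellTiter-Glo was added to the same wells; luminescence read after 30 min at room temperature.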

[2] = qHTS assay to identify small molecule antagonists of the peroxisome proliferator-activated receptor delta (PPARd) signaling pathway - cell viability counter screen (AID 743213); also: nearly all actives have a fitted effect of over 50% in size
Method in brief: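 HEK293H PPARd UAS-bla cells, 5 h pre-incubation, compound + L165041 300 nM final, 17 h 37 C; B/G FRET substrate 2 h RT; then CellTiter-Glo 30 min RT, luminescence.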

[3] = molecular target: Peroxisome proliferator-activated receptor delta (Homo sapiens) (UniProt Q03181); assay: qHTS assay to identify small molecule antagonists of the peroxisome proliferator-activated receptor delta (PPARd) signaling pathway (AID 743215; active = well fitted inhibition curve with a large enough effect in the signal ratio in the repeat runs, not every such curve was filed as active; the % refers to the signal ratio;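 also: cells stimulated with agonist L165041 at 300 nM final during compound exposure; series mostly up to about 62 µM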)
Chain of Peroxisome proliferator-activated receptor delta (Homo sapiens) (Q03181 whole entry, looked up): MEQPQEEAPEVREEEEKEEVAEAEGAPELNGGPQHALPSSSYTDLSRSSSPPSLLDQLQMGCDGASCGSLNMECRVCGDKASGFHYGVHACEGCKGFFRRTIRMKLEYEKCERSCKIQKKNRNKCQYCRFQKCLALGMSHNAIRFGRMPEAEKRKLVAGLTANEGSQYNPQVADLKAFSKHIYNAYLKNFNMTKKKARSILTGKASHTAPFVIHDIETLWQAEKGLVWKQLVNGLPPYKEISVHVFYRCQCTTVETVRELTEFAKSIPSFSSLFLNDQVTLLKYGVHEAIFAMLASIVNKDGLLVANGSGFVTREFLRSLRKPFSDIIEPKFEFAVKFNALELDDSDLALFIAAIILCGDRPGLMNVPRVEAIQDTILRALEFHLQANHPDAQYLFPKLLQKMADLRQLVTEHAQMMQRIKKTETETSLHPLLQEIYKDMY
Method in brief: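 Inhibition of L165041-driven (300 nM final) PPARd signaling is scored in HEK293H UAS-bla cells. Exposure lasts 17 h at 37 C; beta-lactamase activity is then read by FRET substrate fluorescence after 2 h at room temperature.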

[4] = qHTS assay to identify small molecule antagonists of the farnesoid-X-receptor (FXR) signaling pathway - cell viability counter screen (AID 743221; active = well fitted cell-killing curve with a large enough effect in the repeat runs, not every such curve was filed as active; also: nearly all actives have a fitted effect of over 50% in size)
Method in brief: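 GeneBLAzer FXR-UAS-bla HEK 293T cells, compound plus chenodeoxycholic acid (50 uM final), 16 h at 37 C. CellTiter-Glo added to the same wells after the beta-lactamase read; luminescence read after 30 min at room temperature as viability.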

[5] = molecular target: Vitamin D3 receptor (Homo sapiens) (UniProt P11473); assay: qHTS assay to identify small molecule agonists of the vitamin D receptor (VDR) signaling pathway (AID 743222; calls by dose curve)
Chain of Vitamin D3 receptor (Homo sapiens) (P11473 whole entry, looked up): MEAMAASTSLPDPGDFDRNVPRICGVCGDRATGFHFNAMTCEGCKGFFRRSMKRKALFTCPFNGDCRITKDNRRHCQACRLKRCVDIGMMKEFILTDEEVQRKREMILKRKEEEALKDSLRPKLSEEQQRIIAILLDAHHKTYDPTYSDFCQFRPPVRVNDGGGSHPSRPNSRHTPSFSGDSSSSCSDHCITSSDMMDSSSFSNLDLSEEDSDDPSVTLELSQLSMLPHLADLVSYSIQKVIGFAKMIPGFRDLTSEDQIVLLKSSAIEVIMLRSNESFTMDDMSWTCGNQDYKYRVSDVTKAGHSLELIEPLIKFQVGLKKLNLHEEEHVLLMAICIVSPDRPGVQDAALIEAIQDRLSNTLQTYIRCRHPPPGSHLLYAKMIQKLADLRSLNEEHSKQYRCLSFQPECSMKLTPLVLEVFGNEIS
Method in brief: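 Quantitative HTS agonist-mode screen: compounds in DMSO were pin-transferred onto VDR-bla cells and incubated 16 h at 37C, 5% CO2. Reporter activity was detected with LiveBLAzer B/G FRET substrate after 2 h at room temperature.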

[6] = molecular target: Vitamin D3 receptor (Homo sapiens) (UniProt P11473); assay: qHTS assay to identify small molecule antagonists of the vitamin D receptor (VDR) signaling pathway (AID 743223; active = well fitted inhibition curve with a large enough effect in the signal ratio in the repeat runs, not every such curve was filed as active; the % refers to the signal ratio)
Method in brief: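 VDR-bla cells were treated with compound plus 3 nM final 1alpha,25-dihydroxyvitamin D3 for 16 h at 37C. Beta-lactamase reporter read by B/G FRET substrate fluorescence after 2 h at room temperature. qHTS format.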

[7] = molecular target: Bile acid receptor (Homo sapiens) (UniProt Q96RI1); assay: qHTS assay to identify small molecule antagonists of the farnesoid-X-receptor (FXR) signaling pathway (AID 743217; active = well fitted inhibition curve with a large enough effect in the signal ratio in the repeat runs, not every such curve was filed as active; the % refers to the signal ratio)
Chain of Bile acid receptor (Homo sapiens) (Q96RI1 whole entry, looked up): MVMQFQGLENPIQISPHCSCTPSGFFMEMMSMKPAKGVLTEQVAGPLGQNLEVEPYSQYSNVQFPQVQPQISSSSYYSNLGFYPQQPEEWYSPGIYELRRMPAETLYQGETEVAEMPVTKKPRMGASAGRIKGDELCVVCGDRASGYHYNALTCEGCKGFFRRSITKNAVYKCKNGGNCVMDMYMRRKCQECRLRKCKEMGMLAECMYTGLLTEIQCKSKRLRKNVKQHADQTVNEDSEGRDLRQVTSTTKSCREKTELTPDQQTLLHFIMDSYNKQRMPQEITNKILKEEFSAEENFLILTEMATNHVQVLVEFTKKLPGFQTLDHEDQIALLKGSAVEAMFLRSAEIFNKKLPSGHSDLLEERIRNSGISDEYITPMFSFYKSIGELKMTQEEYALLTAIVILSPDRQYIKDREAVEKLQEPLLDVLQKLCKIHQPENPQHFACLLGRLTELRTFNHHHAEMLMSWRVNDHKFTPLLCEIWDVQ
Method in brief: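 Antagonist mode against 50 uM (final) chenodeoxycholic acid stimulation in FXR-bla HEK 293T cells, 16 h at 37 °C. Inhibition detected as reduced beta-lactamase activity via LiveBLAzer B/G FRET fluorescence after 2 h at room temperature.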

[8] = qHTS assay to identify small molecule agonists of the farnesoid-X-receptor (FXR) signaling pathway - cell viability counter screen (AID 743218); also: nearly all actives have a fitted effect of over 45% in size
Method in brief: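 Cytotoxicity counter-screen run in parallel, same wells: FXR-UAS-bla HEK 293T cells dosed 16 h at 37 C, viability read by CellTiter-Glo luminescence after 30 min at room temperature.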

[9] = molecular target: Bile acid receptor (Homo sapiens) (UniProt Q96RI1); assay: qHTS assay to identify small molecule agonists of the farnesoid-X-receptor (FXR) signaling pathway (AID 743220; active = well fitted activation curve with a large enough effect in the signal ratio in the repeat runs, not every such curve was filed as active; the % refers to the signal ratio)
Method in brief: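 Beta-lactamase reporter under UAS control in GeneBLAzer FXR HEK 293T cells (5000/well) measured with LiveBLAzer FRET substrate after 2 h at room temperature. Compound exposure lasted 16 h at 37C.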

Measured: Potency

OCCN1CCN(CCO)CC1
inactive: [1] | [2] | [3] | [4] | [5] | [6]

CC1=C2[C@H](/C=C(\C)C(=O)O)CC[C@@H](C)[C@H]2CC1
inactive: [1] | [2] | [7] | [8] | [9] | [4]

CC/C=C\CCOC(=O)CCCCC
inactive: [1] | [2] | [3] | [8] | [4] | [5]

Cc1cn([C@@H]2O[C@H](CO)[C@@H](O)[C@@H]2F)c(=O)[nH]c1=O
inactive: [1] | [2] | [3] | [4] | [6]

O=c1[nH]c(=O)n([C@H]2C[C@H](O)[C@@H](CO)O2)cc1C(F)(F)F
inactive: [1] | [2] | [3] | [8] | [4] | [6]

CN1CCN(c2c(F)cc3c(=O)c(C(=O)O)cn4c3c2SCC4)CC1
inactive: [1] | [2] | [3] | [7] | [8] | [4] | [5] | [6]

C=C(C)C(=O)OCCOP(=O)(O)O
inactive: [1] | [2] | [3] | [8] | [4] | [5]

Oc1ccccc1F
inactive: [1] | [2] | [7] | [8] | [4] | [6]

Cc1ccc([N+](=O)[O-])cc1Cl
inactive: [1] | [2] | [3] | [8] | [9] | [6]

O=C(O)[C@@H](O)[C@H](O)[C@H](O)[C@@H](O)C(=O)O
inactive: [1] | [2] | [3] | [8] | [4]

OCc1c2ccccc2cc2ccccc12
inactive: [1] | [2] | [3] | [8] | [4] | [5] | [6]

CC(CNC1CCCCC1)OC(=O)c1ccccc1 (stereo not given)
inactive: [1] | [2] | [3] | [8] | [9] | [4]

CCCNC(C)(C)COC(=O)c1ccccc1
inactive: [1] | [2] | [3] | [8] | [4] | [5] | [6]

FC(F)(F)c1ccccc1
inactive: [1] | [2] | [3] | [8] | [4] | [5] | [6]

CCc1nnc(NS(=O)(=O)c2ccc(N)cc2)s1
inactive: [1] | [2] | [7] | [8] | [4] | [5] | [6]

NCCC(O)(P(=O)(O)O)P(=O)(O)O
inactive: [1] | [2] | [3] | [7] | [8] | [4]

CC(C)(C)c1cccc(O)c1
inactive: [1] | [2] | [3] | [8] | [6]

Cc1cc2c(s1)Nc1ccccc1N=C2N1CCN(C)CC1
inactive: [1] | [2] | [3] | [8] | [4] | [5] | [6]

CCOC(=O)C(Br)c1ccccc1 (stereo not given)
inactive: [1] | [2] | [3] | [4] | [5]

O=C(O[C@@H](C(=O)O)[C@@H](OC(=O)c1ccccc1)C(=O)O)c1ccccc1
inactive: [1] | [2] | [3] | [8] | [4]

O=C(O)C(=O)Cc1c[nH]c2ccccc12
inactive: [1] | [2] | [3] | [8] | [4] | [5]

C[C@]12CCC(=O)C=C1CC[C@@H]1[C@@H]2CC[C@@]2(C)[C@H]1CC[C@]2(O)C(=O)CO
inactive: [1] | [2] | [3] | [8] | [6]

CC(C)(C)c1ccc(OC(=O)c2ccccc2O)cc1
inactive: [1] | [2] | [7] | [8] | [5] | [6]

Nc1ccc(Oc2ccc(N)c(N)c2)cc1
inactive: [1] | [2] | [3] | [8] | [4] | [6]

Cc1ncc(CO)c(CN)c1O
inactive: [1] | [2] | [3] | [8] | [4] | [5]

CC(=O)OC1C2(C)CCC(C2)C1(C)C (stereo not given)
inactive: [1] | [2] | [3] | [4]

CCNCCO
inactive: [1] | [2] | [7] | [8] | [9] | [4] | [5]

CN1CCC[C@@H]1Cc1c[nH]c2ccc(CCS(=O)(=O)c3ccccc3)cc12
inactive: [1] | [2] | [3] | [8] | [4] | [5] | [6]

CCOC(=O)[C@H](CCc1ccccc1)N[C@@H](C)C(=O)N1Cc2cc(OC)c(OC)cc2C[C@H]1C(=O)O
inactive: [1] | [2] | [3] | [5] | [6]

COC(=O)C(C)O (stereo not given)
inactive: [1] | [2] | [3] | [8] | [4]

CCN(CC)CCNC(=O)COc1ccc(Cl)cc1
inactive: [1] | [2] | [3] | [8] | [4]

Cn1cnc2c(F)c(Nc3ccc(Br)cc3Cl)c(C(=O)NOCCO)cc21
inactive: [1] | [2] | [3] | [7] | [8] | [4] | [6]

O=C(CC(=O)C(F)(F)F)c1ccccc1
inactive: [1] | [2] | [3] | [8] | [4] | [6]

Nc1ccc2ccccc2c1S(=O)(=O)O
inactive: [1] | [2] | [3] | [8] | [5] | [6]

C1CCOC1
inactive: [1] | [2] | [9] | [4] | [5] | [6]

NC(=O)Cc1cccc(C(=O)c2ccccc2)c1N
inactive: [1] | [2] | [8] | [9] | [6]

CCCCCCC
inactive: [1] | [2] | [9] | [4]

COc1ccc2nc(NC(=O)Nc3ccccc3)sc2c1
inactive: [1] | [2] | [8] | [4] | [5] | [6]

OCCN(CCO)CCN(CCO)CCO
inactive: [1] | [2] | [8] | [4] | [5] | [6]

CCCNC(C)C(=O)Nc1c(C)csc1C(=O)OC (stereo not given)
inactive: [1] | [2] | [8] | [4] | [5] | [6]

CCCCCOc1ccc(C2SC(=O)NC2=O)cc1OCC (stereo not given)
inactive: [1] | [2] | [4] | [6]

Clc1cccc(-c2cc(Cl)cc(Cl)c2)c1
inactive: [1] | [2] | [4] | [5] | [6]

CCOc1ccc2nc(N)sc2c1
inactive: [1] | [2] | [8] | [4]

CCCCC1CCC(=O)O1 (stereo not given)
inactive: [1] | [2] | [8] | [4]

CC1(C)O[C@@H]2C[C@H]3[C@@H]4CCC5=CC(=O)CC[C@]5(C)[C@@]4(F)[C@@H](O)C[C@]3(C)[C@]2(C(=O)CCl)O1
inactive: [1] | [2] | [7] | [4] | [5]

CN(C)CC[C@@H](c1ccc(Cl)cc1)c1ccccn1
inactive: [1] | [2] | [4]

C=CCc1cc(OC)c(O)c(C(=O)NCCO)c1
inactive: [1] | [2] | [8] | [9] | [4] | [5] | [6]

Cc1ccc(C(C)C)cc1O
inactive: [1] | [2] | [8] | [4] | [5]

CC(=O)O[C@H]1CC[C@@]2(C)C(=CC[C@@H]3[C@@H]2CC[C@]2(C)C(C(C)=O)=CC[C@@H]32)C1
inactive: [1] | [2] | [8] | [4] | [5] | [6]

COC(C)CCO (stereo not given)
inactive: [1] | [2] | [6]

OCc1ccccc1O
inactive: [1] | [2] | [8] | [4] | [5] | [6]

CC1=NN(c2cc(Cl)c(S(=O)(=O)O)cc2Cl)C(=O)C1N=Nc1ccc(S(=O)(=O)O)cc1 (stereo not given)
inactive: [1] | [2] | [8] | [4] | [5] | [6]

O=C(C(Cl)Cl)N1CCOC12CCCCC2
inactive: [1] | [2] | [8] | [9] | [4] | [5] | [6]

OCCN(CCO)c1ccccc1
inactive: [1] | [2] | [8] | [9] | [4] | [5] | [6]

CC(=O)Oc1cc(C(C)C)c(OCCN(C)C)cc1C
inactive: [1] | [2] | [8] | [6]

C=O
inactive: [1] | [2] | [8] | [4] | [5] | [6]

COC(=O)c1ccc(OC)cc1
inactive: [1] | [2] | [8] | [5]

CC1(O)CSC(C)(O)CS1 (stereo not given)
inactive: [1] | [2] | [8] | [9] | [4]

C=CCCCCCCCCO
inactive: [1] | [2] | [4]

CC(C)C[C@H](NC(=O)OCC1c2ccccc2-c2ccccc21)C(=O)O
inactive: [1] | [2] | [7] | [9] | [4]

CCOc1ccccc1N
inactive: [1] | [2] | [4] | [5] | [6]

CCCCCCOc1ccc(N)cc1
inactive: [1] | [2] | [4] | [5] | [6]

C=CC1CO1 (stereo not given)
inactive: [1] | [2] | [8] | [4] | [5]

CCCCCCn1c(=O)c2c(ncn2C)n(C)c1=O
inactive: [1] | [2] | [8] | [4]

CCCS(=O)c1ccc2nc(NC(=O)OC)[nH]c2c1 (stereo not given)
inactive: [1] | [2] | [8] | [9] | [4]

CCCCNc1cc(C(=O)O)cc(S(N)(=O)=O)c1Oc1ccccc1
inactive: [1] | [2] | [8] | [4] | [5] | [6]

CC(C)C1=CC2=CC[C@@H]3[C@](C)(CCC[C@@]3(C)C(=O)O)[C@H]2CC1
inactive: [1] | [2] | [4] | [6]

CC(C)NCC(O)COc1ccc(CCOCC2CC2)cc1 (stereo not given)
inactive: [1] | [2] | [8] | [4] | [5] | [6]
